Source: PubChem
miR122 inh: miR-122 sensor activation. Huh7 psiCHECK-miR122 Renilla luciferase sensor, 48 h. activation, % at 12.5 µM. hit rate 0.14% among 340,000. AID 623901;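 active = mean activation of 30% or more, with every replicate also reaching 30%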;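 note: 0% = median of neutral control wells and 100% = median of positive control wells; higher luciferase signal means stronger suppression of miR-122 activity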
An asterisk follows results filed as active. Many of the other results were omitted from the sample, so hits are more common in it than they were.

SMILES | miR122 inh
COc1cccc(S(=O)(=O)N(C)C[C@@H]2Oc3ncc(C#CCC(C)C)cc3C(=O)N([C@@H](C)CO)C[C@H]2C)c1 | 4.3
COc1cccc(NC(=O)N(C)C[C@@H]2Oc3ncc(C#Cc4ccncc4)cc3C(=O)N([C@@H](C)CO)C[C@H]2C)c1 | 33.2*
CO[C@@H]1CN(C)C(=O)c2cc(NC(=O)Nc3ccccc3)ccc2OC[C@@H](C)NC[C@@H]1C | -1.4
COc1ccc(CN(C)C[C@H]2Oc3c(NC(=O)NC4CCCCC4)cccc3C(=O)N([C@H](C)CO)C[C@@H]2C)cc1 | -255.2
C[C@H]1CN([C@@H](C)CO)S(=O)(=O)c2ccc(-c3cncnc3)cc2O[C@@H]1CN(C)C(=O)Cc1cccnc1 | 1.0
C[C@@H]1CN([C@@H](C)CO)S(=O)(=O)c2ccc(-c3ccncc3)cc2O[C@H]1CN(C)C(=O)Nc1ccc(F)cc1 | 6.7
CCCC#Cc1ccc2c(c1)O[C@@H](CN(C)S(C)(=O)=O)[C@@H](C)CN([C@H](C)CO)S2(=O)=O | 9.2
C[C@@H]1CN([C@@H](C)CO)S(=O)(=O)c2ccc(C#Cc3ccccc3F)cc2O[C@@H]1CN(C)C(=O)c1ccc2c(c1)OCO2 | 41.2*
CCC(=O)N(C)C[C@@H]1Oc2cc(-c3cccc(C#N)c3)ccc2S(=O)(=O)N([C@H](C)CO)C[C@H]1C | 4.3
C[C@@H]1CN([C@H](C)CO)C(=O)c2cc(C#CC3(O)CCCC3)cnc2O[C@H]1CN(C)C(=O)CN(C)C | 0.3
C[C@@H]1CN([C@@H](C)CO)C(=O)c2cc(C#CC3CC3)cnc2O[C@@H]1CN(C)C | -2.1
CCC(=O)Nc1ccc2c(c1)OC[C@@H](C)N(C(=O)CN1CCOCC1)C[C@H](C)[C@H](OC)CN(C)C2=O | -2.6
C[C@@H]1CN([C@@H](C)CO)C(=O)c2cc(C#C[C@@H](C)O)cnc2O[C@H]1CN(C)Cc1cncnc1 | 6.7
C[C@H]1CN([C@@H](C)CO)S(=O)(=O)c2ccc(C#CCN(C)C)cc2O[C@@H]1CN(C)C(=O)CN(C)C | 4.4
C[C@@H]1CN([C@@H](C)CO)S(=O)(=O)c2ccc(-c3cncnc3)cc2O[C@@H]1CN(C)C(=O)Cc1cccnc1 | -10.4
CCCC(=O)Nc1ccc2c(c1)OC[C@H](C)N(C(C)=O)C[C@H](C)[C@H](OC)CN(C)C2=O | 1.7
CCCNC(=O)N(C)C[C@H]1Oc2ncc(C#C[C@@H](C)O)cc2C(=O)N([C@H](C)CO)C[C@@H]1C | -0.8
Cc1noc(C)c1NC(=O)N(C)C[C@@H]1Oc2ncc(C#CCC(C)C)cc2C(=O)N([C@H](C)CO)C[C@H]1C | 8.2
C[C@H](CO)N1C[C@H](C)[C@H](CN(C)C(=O)Cc2ccccn2)Oc2cc(-c3ccc(C(=O)N(C)C)cc3)ccc2S1(=O)=O | 4.0
C/C=C/c1cnc2c(c1)C(=O)N([C@H](C)CO)C[C@@H](C)[C@@H](CN(C)C(=O)Nc1cccc(OC)c1)O2 | -9.9
CO[C@H]1CN(C)C(=O)c2ccc(NC(=O)Nc3cccc(F)c3)cc2OC[C@H](C)N(C)C[C@H]1C | -11.4
Cc1ccc(S(=O)(=O)N(C)C[C@@H]2Oc3ncc(C#Cc4cccc(F)c4)cc3C(=O)N([C@H](C)CO)C[C@@H]2C)cc1 | 13.3
CCC(=O)N(C)C[C@H]1Oc2ncc(C#CC3(O)CCCC3)cc2C(=O)N([C@@H](C)CO)C[C@H]1C | -0.1
CCOc1ccc(S(=O)(=O)Nc2cccc(Cl)c2)cc1 | -90.2
COc1cccc(-c2ccc3c(c2)O[C@@H](CN(C)C(C)=O)[C@@H](C)CN([C@H](C)CO)S3(=O)=O)c1 | -3.1
SMILES | miR122 inh
C[C@@H]1CN([C@H](C)CO)S(=O)(=O)c2ccc(C3=CCCCC3)cc2O[C@@H]1CN(C)Cc1ccccc1 | -92.2
CCCNC(=O)NC[C@@H]1[C@@H](c2ccc(C3=CCCC3)cc2)[C@H](CO)N1C(=O)CC | -342.9
CCCC(=O)Nc1ccc2c(c1)C(=O)N(C)[C@@H]1CC[C@H](CC(=O)NCCN3CCCCC3)O[C@H]1CO2 | 50.0*
COCCNC(=O)C[C@H]1CC[C@@H]2[C@H](COc3ccc(NC(=O)c4cnccn4)cc3C(=O)N2C)O1 | 45.0*
C[C@@H]1CN([C@H](C)CO)C(=O)c2cc(-c3cccc(F)c3)cnc2O[C@H]1CN(C)C(=O)c1ccccn1 | 3.6
Cc1ccccc1NC(=O)Nc1ccc2c(c1)C(=O)N(C)[C@H]1CC[C@H](CC(=O)NCC3CC3)O[C@H]1CO2 | -227.8
CC(C)C#Cc1cnc2c(c1)C(=O)N([C@H](C)CO)C[C@@H](C)[C@H](CN(C)C(=O)CC1CC1)O2 | -5.6
CCCC#Cc1ccc2c(c1)O[C@@H](CN(C)S(C)(=O)=O)[C@@H](C)CN([C@@H](C)CO)S2(=O)=O | 7.6
C[C@H](CO)N1C[C@H](C)[C@@H](CN(C)Cc2ccccn2)Oc2ncc(C#Cc3ccc(F)cc3)cc2C1=O | 3.3
COCC(=O)N(C)C[C@@H]1Oc2cc(-c3cncnc3)ccc2S(=O)(=O)N([C@H](C)CO)C[C@@H]1C | 0.2
CO[C@@H]1CN(C)C(=O)c2ccc(NC(C)=O)cc2OC[C@@H](C)N(S(C)(=O)=O)C[C@H]1C | -3.9
C[C@@H]1CN([C@H](C)CO)S(=O)(=O)c2ccc(-c3ccncc3)cc2O[C@H]1CN(C)Cc1ccccn1 | -3.0
C[C@H](CO)N1C[C@H](C)[C@@H](CN(C)Cc2ccccc2)Oc2ncc(-c3cccc(C#N)c3)cc2C1=O | 10.8
CO[C@@H]1CN(C)C(=O)c2cc(NC(=O)Nc3ccccc3)ccc2OC[C@H](C)NC[C@@H]1C | -2.4
CCCNC(=O)N(C)C[C@@H]1Oc2cc(Br)ccc2S(=O)(=O)N([C@H](C)CO)C[C@@H]1C | 6.1
CCNC(=O)C[C@@H]1CC[C@@H]2[C@@H](COc3ccc(NC(=O)C4CCCCC4)cc3C(=O)N2C)O1 | 33.3*
COc1cccc(-c2cnc3c(c2)C(=O)N([C@@H](C)CO)C[C@H](C)[C@H](CN(C)C(=O)Nc2ccccc2F)O3)c1 | -8.8
CN(C)CCCNC(=O)C[C@@H]1CC[C@H]2[C@H](COc3ccc(NC(=O)c4cccc(F)c4)cc3C(=O)N2C)O1 | 41.7*
C[C@H]1CN([C@@H](C)CO)C(=O)c2cc(C3=CCCCC3)cnc2O[C@@H]1CN(C)CC1CCOCC1 | -2.9
COc1ccc(-c2cnc3c(c2)C(=O)N([C@H](C)CO)C[C@H](C)[C@@H](CN(C)C(=O)Cc2ccccc2)O3)cc1 | -8.6
C[C@@H]1CN([C@H](C)CO)S(=O)(=O)c2ccc(C#CC3CCCC3)cc2O[C@@H]1CN(C)CC1CC1 | -6.2
COc1cccc(NC(=O)N(C)C[C@H]2Oc3ncc(C#Cc4ccccc4)cc3C(=O)N([C@@H](C)CO)C[C@@H]2C)c1 | -3.0
CN1C(=O)c2cc(NC(=O)c3cccc(F)c3)ccc2OC[C@H]2O[C@H](CC(=O)NC3CCC3)CC[C@H]21 | 70.0*
Cc1ccsc1/C=N/n1c(-c2ccco2)n[nH]c1=S | 39.5*
O=C(Nc1ccc(F)cc1)N1C[C@H]2[C@@H](c3ccccc31)[C@H](CO)N2C(=O)c1ccncc1 | 50.0*
C[C@H](CO)N1C[C@H](C)[C@@H](CN(C)C(=O)C2CC2)Oc2ncc(-c3cccnc3)cc2C1=O | 1.0
CO[C@H]1CN(C)C(=O)c2cc(NC(=O)Cc3ccccc3)ccc2OC[C@H](C)N(C)C[C@@H]1C | -2.2
CCCNC(=O)NC[C@@H]1[C@@H](c2ccc(C3=CCCCC3)cc2)[C@H](CO)N1C(C)=O | -114.3
